High-throughput results as filed in PubChem BioAssay.
Shown are actives, neighbours in structure and some others; about 2.9% of the full set was active somewhere.
SNCA expr inhib – Primary qHTS assay for inhibitors of alpha-synuclein gene (SNCA) expression; HEK-293 SNCA-luciferase knock-in, luminescence, 24 h; Potency, µM (series often up to 57.2 µM), hits mostly inhibitors; 140,000 compounds, 0.17% hits; further: nearly all actives have a fitted effect of over 45% in size
SNCA viab count – GF-AFC viability counterscreen for inhibitors of alpha-synuclein gene (SNCA) expression | HEK-293-SNCA-luc viability, GF-AFC fluorescence, 24 h | AID 1671193, 2021 | 150,000 compounds, 0.12% hits | Potency, µM (doses to about 57.1 µM), actives largely listed as cytotoxic; further: nearly all actives have a fitted effect of over 30% in size
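HEK-293-SNCA-luc cells (1500/well) plated 24 h, then exposed 24 h to a dilution series; GF-AFC added 30 min at 37C, fluorescence 405/540 nm; normalised to medium-only and DMSO wells, Hill fit.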
KDM5B inh – Primary screen for KDM5B Histone Demethylases FDH-coupled qHTS; Lysine-specific demethylase 5B (Homo sapiens), Q9UGL1; KDM5B demethylase, FDH-coupled NADH fluorescence (FDH is formaldehyde dehydrogenase); Potency, µM (titrated, usually from 57.7 µM), most hits filed as inhibitors; 220,000 compounds, 2.6% hits; AID 1347165, 2019; further: nearly all actives have a fitted effect of over 70% in size
Target sequence (Q9UGL1 whole entry, looked up): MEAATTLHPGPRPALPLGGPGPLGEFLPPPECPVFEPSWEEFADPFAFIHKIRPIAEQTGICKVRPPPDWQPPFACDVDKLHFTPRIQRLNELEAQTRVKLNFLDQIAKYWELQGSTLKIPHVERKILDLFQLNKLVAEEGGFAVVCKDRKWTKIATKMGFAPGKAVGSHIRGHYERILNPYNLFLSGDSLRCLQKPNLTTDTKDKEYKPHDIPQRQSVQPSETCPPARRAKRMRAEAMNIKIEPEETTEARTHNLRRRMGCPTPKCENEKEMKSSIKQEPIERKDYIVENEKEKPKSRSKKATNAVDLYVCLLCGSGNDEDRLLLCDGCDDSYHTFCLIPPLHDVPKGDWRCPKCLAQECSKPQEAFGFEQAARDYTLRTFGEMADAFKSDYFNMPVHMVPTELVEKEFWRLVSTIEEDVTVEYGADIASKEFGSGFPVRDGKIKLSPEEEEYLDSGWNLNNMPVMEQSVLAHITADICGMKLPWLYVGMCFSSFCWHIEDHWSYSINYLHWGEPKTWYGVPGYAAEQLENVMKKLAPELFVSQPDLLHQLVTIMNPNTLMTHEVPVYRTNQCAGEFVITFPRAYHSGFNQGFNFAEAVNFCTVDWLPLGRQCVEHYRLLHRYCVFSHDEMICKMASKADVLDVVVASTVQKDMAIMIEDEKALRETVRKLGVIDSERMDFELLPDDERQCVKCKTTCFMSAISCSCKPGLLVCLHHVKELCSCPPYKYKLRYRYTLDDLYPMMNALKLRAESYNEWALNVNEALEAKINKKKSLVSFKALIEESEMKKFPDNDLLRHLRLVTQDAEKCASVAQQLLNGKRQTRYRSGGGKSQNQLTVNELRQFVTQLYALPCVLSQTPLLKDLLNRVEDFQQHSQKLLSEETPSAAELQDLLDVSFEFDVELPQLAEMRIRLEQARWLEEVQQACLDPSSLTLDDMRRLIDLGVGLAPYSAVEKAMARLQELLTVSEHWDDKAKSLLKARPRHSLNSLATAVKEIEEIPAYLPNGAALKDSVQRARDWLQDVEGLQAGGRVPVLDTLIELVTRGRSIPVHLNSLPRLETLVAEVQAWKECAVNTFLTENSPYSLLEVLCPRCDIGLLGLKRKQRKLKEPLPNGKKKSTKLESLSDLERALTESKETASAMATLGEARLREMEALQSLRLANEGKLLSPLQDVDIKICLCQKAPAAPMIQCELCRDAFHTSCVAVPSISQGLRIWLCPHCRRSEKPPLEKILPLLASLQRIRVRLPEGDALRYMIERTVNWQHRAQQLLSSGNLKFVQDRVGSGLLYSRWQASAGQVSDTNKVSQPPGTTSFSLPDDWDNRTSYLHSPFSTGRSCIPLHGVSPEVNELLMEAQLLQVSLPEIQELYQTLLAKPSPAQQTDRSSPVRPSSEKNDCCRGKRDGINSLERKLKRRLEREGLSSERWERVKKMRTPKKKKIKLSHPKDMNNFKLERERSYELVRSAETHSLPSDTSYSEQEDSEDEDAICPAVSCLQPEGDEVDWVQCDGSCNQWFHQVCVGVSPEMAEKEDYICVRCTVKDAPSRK
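qHTS format, multiple compound concentrations. Buffer 50 mM HEPES pH 7.5/0.01% Tween-20; 200 nM KDM5BΔAP final; 10 min compound preincubation; substrate-mix levels 12.5 µM peptide, 25 µM α-KG, 0.25 mM NAD⁺; 30 min RT; ΔRFU.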
IP6K1 inhibitor – Primary qHTS assay for small molecule inhibitors of Inositol hexaphosphate kinase 1 (IP6K1); Inositol hexakisphosphate kinase 1 (Homo sapiens), Q92551; IP6K1 kinase, ADP-Glo luminescence, 2 h; hits give low values; activity change, % (series mostly up to about 58 µM); 140,000 compounds, 0.81% hits; in the data active means activity change below about -25%
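ADP-Glo luminescence measures ADP made by human IP6K1 during a 2 h RT reaction with ATP/IP6 (mix at 1.3 mM/130 uM); top library doses 57.5 and 19.1 uM final.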
Of the large screens only hits and unclear results are named; the others gave an inactive call; ! = a repeat was not active. Unless noted, the call rests on the fitted dose curve; in most records, active means well fitted curve in the direction sought with a large enough effect; inconclusive means small, poorly fitted or top-dose-only effect, or another doubt; inactive means no such curve, though single readings can be large; an effect the other way counts as inactive or inconclusive.

CC(C)CNC(=O)c1ccc2c(c1)C1(CCN(C)C1)CN2CC1CC1 (centres undefined)	KDM5B inh 35µM
S=c1[nH]c2cc(C34CC5CC(CC(C5)C3)C4)ccc2o1	none (no result: SNCA expr inhib, SNCA viab count, IP6K1 inhibitor)
O=C(Cc1c[nH]c2ncc(-c3cccc(F)c3)cc12)NCc1cccnc1	KDM5B inh inconclusive
COc1ccc2c(c1)CC(NC(=O)Nc1cc(Cl)ccc1OC)CO2 (centres undefined)	SNCA expr inhib inconclusive
COc1ccc(C(=O)Nc2ccc(-c3nnc4n3CCCC4)cc2)cn1	none
O=C(NC1CCCC1)c1ccc(-c2ccc(N3CCSCC3)nc2)cc1	KDM5B inh 28.2µM
Cc1cc(C)n(CCC(=O)N2CC(F)(F)C[C@H]2c2nnc(C)o2)n1	none
COc1ccc(-c2ccc3c(c2)C(=O)N2CC[C@H](NC(=O)C4CCCC4)[C@H]2C(=O)N3)cc1	KDM5B inh inconclusive
CC1(C)CC(Nc2nccc(-c3cnn(-c4ccccc4)c3)n2)CC(C)(C)N1	KDM5B inh 28.2µM
COc1ccc(-c2ccc3c(n2)CN(C)C(=O)CO3)cc1	KDM5B inh 35µM
O=C(Oc1cccc2cccnc12)c1ccccc1	none (no result: KDM5B inh)
COc1cccc(-c2nc3c(c(SCc4ccccc4Cl)n2)Cc2c(CO)cnc(C)c2O3)c1	none
O=C(NCCN1CCCC1)c1ccc(-c2ccc(N3CCSCC3)nc2)cc1	KDM5B inh 25.1µM
O=C(O)CCC(=O)N[C@H]1CO[C@H]2[C@@H]1OC[C@@H]2Nc1nccc(-c2ccco2)n1	KDM5B inh 31.6µM
COc1ccc(C(=O)N2CCCC(n3cc(-c4nc(-c5ccccc5)no4)nn3)C2)cc1 (centres undefined)	SNCA viab count inconclusive
Cc1ccccc1CC(=O)N1CCCn2cc(-c3cccc(C#N)c3)nc21	KDM5B inh 22µM
Cn1nc(C2CCNC2)c2c(C(=O)N3CCC(F)CC3)cc(C3CC3)nc21 (centres undefined)	KDM5B inh 79.4µM
COC(=O)c1ccc([C@H]2Nc3ccc(S(=O)(=O)Nc4cccc(C)c4)cc3[C@H]3C=CC[C@H]32)cc1	KDM5B inh inconclusive
O=S(=O)(c1ccccc1)c1nc(-c2ccc(F)cc2)oc1NCc1ccccc1	KDM5B inh inconclusive
COCCNC(=O)c1ccc2c(c1)N(C)C(CC(=O)NCCO)CO2 (centres undefined)	KDM5B inh 28µM
Cc1ccc(NC(=O)CN2C(=O)c3ccccc3Sc3ccc(C(=O)N4CCOCC4)cc32)c(Cl)c1	none
Cc1cccc(CS(=O)(=O)CC2Nc3ccc(C(=O)NCc4ccccc4)cc3NC2=O)c1 (centres undefined)	SNCA expr inhib inconclusive, KDM5B inh inconclusive
COc1ccc(CN2CCNc3cnc(OCc4cccnc4)cc3C2)cc1	KDM5B inh 28µM
CCCCc1nn2c(=O)cc(COC(=O)c3ccc(NC(=O)C(CC)CC)cc3)nc2s1	none
O=C1CC2(CCN(CC3CCCCC3)CC2)Oc2ccccc21	KDM5B inh 31.6µM
CCCCS(=O)(=O)c1oc(-c2ccc(F)cc2)nc1S(=O)(=O)c1ccccc1	SNCA expr inhib inconclusive, SNCA viab count 14µM, KDM5B inh inconclusive
COc1ccc(Cl)cc1NC(=O)Cn1c(N2CCCCC2)nc(C)c(C)c1=O	KDM5B inh 20µM
CC1(C(=O)NCC2CC2)CCc2cnc(NCc3ccccc3)nc21 (centres undefined)	SNCA expr inhib inconclusive, KDM5B inh 39.8µM
CCCCc1ncc(-c2c(-c3ccccc3)ncn2CC2(CO)CCC2)[nH]1	none
COc1ccc(CSc2nc3ccncc3n2Cc2nc(-c3ccc(OC)c(OC)c3)oc2C)cc1	SNCA viab count inconclusive, KDM5B inh inconclusive
COc1ccccc1-c1nccn1-c1ccc(CC(=O)NC2CC2)cc1	none
COCCOc1nc(-c2ccc(Cl)c(Cl)c2)n(-c2ccc(NC(=O)CCl)cc2)n1	SNCA viab count 29.9µM! (no result: KDM5B inh)
COc1ccccc1OC1(C(=O)O)CCN(Cc2nccn2C)CC1	KDM5B inh inconclusive
COc1ccc(CN2C(=O)[C@@H]3C[C@@H](O)CN3C3(CN(Cc4cccc(OC)c4)C3)C2=O)cc1	none
COCCNC(=O)c1ccc(-c2ccc(N3CCCCC3)nc2)cc1	KDM5B inh 12.6µM
Cc1cc2c(-c3cccc(CO)c3)nc(-c3c(C)noc3C)cc2[nH]1	none
CCOc1ccc(N(C(C)C(=O)Nc2ccccc2Oc2ccccc2)S(C)(=O)=O)cc1 (centres undefined)	none (no result: SNCA expr inhib, SNCA viab count, IP6K1 inhibitor)
O=C(NC1CC(c2nnc(CO)n2C2CC2)C1)c1cccn2cnnc12 (centres undefined)	KDM5B inh 28µM
COc1ccc(-c2nc(C(=O)Nc3cccc(C(C)=O)c3)nn2-c2ccc(Cl)cc2)cc1	none
C=C1CC[C@H]2[C@@](C)(CCC[C@@]2(C)C(=O)O)[C@@H]1CCC(C)CCO (some centres undefined)	none (no result: SNCA expr inhib, KDM5B inh)
O=C(CCC1CCN(c2cc(NC3CC3)ncn2)CC1)NCC1CC1	SNCA expr inhib 1.4µM
COc1cc(-c2nc(-c3c(C)noc3C)cc3[nH]c(C)cc23)ccn1	KDM5B inh 32µM
COc1ccccc1/C=C/CN1CCn2nc(CO)cc2C1	KDM5B inh 28µM
Cc1noc(C)c1CO[C@@H]1COCC[C@H]1NC(=O)c1cccc(=O)[nH]1	KDM5B inh 17.8µM
CCCCNc1ncc(C(=O)O)c(C)n1	KDM5B inh 14.1µM
Cc1cn2nc(C(=O)NCc3cccc(Cl)c3)cc2c(N2CCCC2)n1	SNCA expr inhib inconclusive, KDM5B inh 25µM
Cc1noc2c(-c3cccnc3N(C)C)cc(-c3ccccc3)nc12	KDM5B inh 31.6µM
COc1ccc(N2CC3CCC(C2)N3Cc2cccc(-c3ccc(F)cc3F)c2)cc1	KDM5B inh 79µM
CC1(COc2ccccc2)COc2ccc(C(=O)NCCOc3ccccc3)cc2N1 (centres undefined)	SNCA expr inhib inconclusive, KDM5B inh 39.8µM
CN(C)c1ccc(-c2nnc([C@H]3CCN(CC4CCCCC4)C3)o2)cc1	KDM5B inh 31.6µM
CCN1C(C(=O)c2ccccc2)=C(OC(=O)C(C)C)c2ccccc2S1(=O)=O	SNCA expr inhib inconclusive, KDM5B inh inconclusive
c1cc(CN2CCc3c(sc4ncnc(N5CCCC5)c34)C2)ccn1	SNCA viab count inconclusive, KDM5B inh 25µM
Cc1ccc(-n2ncc3c(=O)[nH]c(SCC(=O)Nc4ccc5c(c4)OCO5)nc32)cc1C	none (no result: SNCA expr inhib, SNCA viab count, IP6K1 inhibitor)
Cn1cnc(S(=O)(=O)N2CCC(N3C(=O)C(OCC4CC4)C34CCCCC4)CC2)c1 (centres undefined)	none
C[C@@]1(O)CCN(Cc2ccc3c4c(cccc24)C(=O)OC3)C[C@@H]1O	KDM5B inh 28.2µM
CC1CCN(C(=O)CSc2nnc(-c3cccs3)o2)CC1	none (no result: SNCA expr inhib, SNCA viab count, IP6K1 inhibitor)
Cc1cn2c(=O)c(S(=O)(=O)NCCc3ccc(Cl)cc3)c(C)nc2s1	KDM5B inh inconclusive
